This passage reports Potency, outcome and activity change, negative = inhibition results from PubChem BioAssay (NCATS).

Values without a mark were called inactive. Records with an inconclusive call do not appear. A call without a number means that no potency is given here. Active and inactive are the calls of the source. Calls come from the whole dose curve; as a rule, active = well fitted curve in the direction sought with a large enough effect; inconclusive = small, poorly fitted or top-dose-only effect, or another doubt; inactive = no such curve, though single readings can be large; an effect the other way counts as inactive or inconclusive.

The nature of assay [1]: qHTS to identify inhibitors of the type 1 interferon - major histocompatibility complex class I in skeletal muscle: primary screen against the NCATS Mechanism Interrogation Plate v5.0 (MIPE) Libary (AID 1347411). Note: nearly all actives have a fitted effect of over 65% in size. Note: potency is the fitted concentration of half-maximal effect. An outline of the steps: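 Immortalized human myoblasts (C25cl48) with HiBit knocked into endogenous HLA-B*08:01 were stimulated with 4 ng/ml IFN-beta and given compounds in 11-point 1:3 titration from 46 uM. After 24 h at 37 C, lytic HiBiT luminescence was read.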

Assay [2] can be described thus: qHTS to identify inhibitors of the type 1 interferon - major histocompatibility complex class I in skeletal muscle: primary screen against the NCATS LOPAC collection (AID 1347405).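 Note: lytic HiBiT luminescence reporting HLA-B protein level.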 Note: potency is the fitted concentration of half-maximal effect. The method in brief:
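CRISPR-engineered immortalized human myoblasts (C25cl48) with HiBiT fused to endogenous HLA-B*08:01, stimulated with 4 ng/ml IFN-beta. LOPAC compounds tested as a 7-point 1:4.3 titration (top 46 uM final), 24 h at 37 C; lytic HiBiT luminescence read.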
A general note: qHTS replaces the single test concentration by a dilution series.

Assay [3] is described as follows: qHTS for inhibitors of adenylyl cyclases using a fission yeast platform: a pilot screen against the NCATS LOPAC library (AID 1347410). The method in brief:
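Growth medium went into the plates first, then compounds were pinned (final up to 57 µM), then CHP2027 yeast were added. Plates were incubated overnight (18 h) at 30C in the dark, and GFP was measured by laser scanning cytometry.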

Assay [4] deals with Protein phosphatase 1D (Homo sapiens) (UniProt O15297). In words: RapidFire Mass Spectrometry qHTS Assay for Modulators of WT P53-Induced Phosphatase 1 (WIP1) (AID 1347424).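 Note: amount of dephosphorylated VEPPL-S-QETFS peptide product formed by WIP1; series mostly up to about 63 µM.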 The method in brief: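 10 nM WIP1 preincubated with compounds 1 hr at room temperature in pH 7.5 Tris buffer with 30 mM MgCl2, 1 mM TCEP; 2 uM VEPPL-pS-QETFS phosphopeptide for 5 min, formic acid quench; dephosphorylated product quantified by RapidFire MS against labelled standard.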
Sequence of Protein phosphatase 1D (Homo sapiens) (O15297 whole entry, looked up): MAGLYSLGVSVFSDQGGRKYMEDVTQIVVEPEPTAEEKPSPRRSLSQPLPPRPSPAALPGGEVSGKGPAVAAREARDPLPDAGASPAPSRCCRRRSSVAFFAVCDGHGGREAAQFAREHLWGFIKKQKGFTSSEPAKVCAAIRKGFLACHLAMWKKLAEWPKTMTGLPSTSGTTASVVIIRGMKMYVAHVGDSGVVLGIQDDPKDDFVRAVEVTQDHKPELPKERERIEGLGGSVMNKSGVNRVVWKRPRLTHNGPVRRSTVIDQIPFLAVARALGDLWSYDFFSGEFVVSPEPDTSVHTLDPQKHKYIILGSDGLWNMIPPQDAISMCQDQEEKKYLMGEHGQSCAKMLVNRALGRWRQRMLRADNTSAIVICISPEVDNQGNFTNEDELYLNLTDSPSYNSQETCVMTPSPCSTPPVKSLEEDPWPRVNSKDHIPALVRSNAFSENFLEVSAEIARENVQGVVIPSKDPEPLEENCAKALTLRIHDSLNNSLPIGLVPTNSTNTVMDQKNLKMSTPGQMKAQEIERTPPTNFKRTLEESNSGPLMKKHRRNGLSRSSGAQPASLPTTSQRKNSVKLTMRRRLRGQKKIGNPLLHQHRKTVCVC

Take `Nc1nccc(-c2c(-c3ccc(F)cc3)ncn2C2CCCCC2)n1`: in assay [1], the Potency result was “inactive”.
Turning to `CN1C(=O)c2sccc2N(C)c2nc(Nc3ccc(S(N)(=O)=O)cc3)ncc21`, the Potency in assay [1] is 26.2 µM (active).
On to `Cc1cc(-c2cc(OC(=O)c3ccccc3)ccc2Cl)cc2nnc(Nc3ccc(OCCN4CCCC4)cc3)nc12`, for which the Potency entry in assay [1] is “inactive”.
As for `COc1cccc(-c2cc(F)ccc2C2Cc3nc(N)nc(C)c3C(=O)N2)n1` (configuration not stated), the Potency in assay [1] is 0.0587 µM (active).
Same read-out and setting: under `CCC[C@H](N[C@H]1CCc2cc(F)cc(F)c2C1)C(=O)Nc1cn(C(C)(C)CNCC(C)(C)C)cn1` stands “inactive”.
As to `CC[C@@H](C)Nc1cc(C(=O)NC2CC3CC[C@@H](C2)N3c2ccc(C(=O)C3CC3)cn2)c(C)cc1C(N)=O` (some centres not stated), in assay [1], the Potency is 0.117 µM (active).
In the case of `COc1cc(OC)c2c(=O)[nH]c(-c3cc(C)c(OCCO)c(C)c3)nc2c1`, the Potency result in assay [1] was “inactive”.
Turning to `Cc1cc(C(=O)Nc2cc(Nc3ccc4c(/C=C/c5ccccn5)n[nH]c4c3)ccc2F)n(C)n1`, the Potency in assay [1] was 29.4 µM (active).
Take `CN[C@H]1CC[C@@H](c2ccc(Cl)c(Cl)c2)c2ccccc21`: the Potency in assay [2] is 28.2 µM (active). In assay [3], the molecule was classed as inactive. Further, the Potency entry in assay [4] is “inactive”.
For the molecule `CC(C)NC(=O)N1CC[C@H](N=C2Nc3cc(F)ccc3N(CC(F)F)c3ccc(Cl)cc32)C1`, the activity change, negative = inhibition in assay [1] is -19.9% [at 8.44 µM].
Regarding `O=C(Nc1ccnc(NC(=O)C2CC2)c1)c1c(Cl)cccc1Cl`, the Potency entry in assay [1] is “inactive”.
For the molecule `CC1(C)CN(C(=O)c2ccc(-c3cccc4nc(NC(=O)C5CC5)nn34)cc2)C1`, the Potency in assay [1] was 4.15 µM (active).
On the same count and under the same terms, under `O=C(Nc1ccc2[nH]nc(-c3ccncc3)c2c1)[C@@H]1CCN(CC(=O)N2CCN(c3ccc(-c4ncccn4)cc3)CC2)C1` stands “inactive”.
With `NCCCC(=O)O`, the Potency entry in assay [2] was “inactive”. Also, the molecule was called inactive in assay [3].
Regarding `N#Cc1ccnc(Nc2cc(C3CCN(C4COC4)CC3)cc(N3CCC(F)(F)C3)n2)c1`, the Potency in assay [1] is 2.34 µM (active).
On to `COc1cc(S(C)(=O)=O)ccc1Nc1nc2ccc(-c3ccc(NC(=O)[C@H](C)c4ccc(F)cc4)cc3)cn2n1`, for which the Potency result in assay [1] is “inactive”.
`Cc1ccc(C(=O)Nc2ccc(CN3CCN(C)CC3)c(C(F)(F)F)c2)cc1C#Cc1cnc2[nH]ncc2c1`: in assay [1], the Potency was 0.117 µM (active).
The same measure, in the same setting: under `CS(=O)(=O)Nc1cc2occ(NC=O)c(=O)c2cc1Oc1ccccc1` stands “inactive”; under `C=CC(=O)Nc1cccc(Nc2nc(Nc3ccc(NC4CN(CCF)C4)cc3OC)ncc2C(F)(F)F)c1`, 16.5 µM (active).
